Source: PubChem BioAssay
LASV entry inh – Lassa virus entry inhibition; hit rate 1.2% among 300,000; Potency, µM (series often up to 37.9 µM), for inactives: at the top dose activity change, negative = inhibition, actives largely listed as inhibitors; Lassa virus pseudotype entry inhibition, cell reporter; calls by dose curve; tested in HEK293 cells; note: potency is the fitted concentration of half-maximal effect; nearly all actives have a fitted effect of over 50% in size
VACV mCherry inh – vaccinia inhibition (mCherry reporter); Vaccinia virus mCherry reporter infection, fluorescence; Potency, µM (highest dose often 36.5 µM), for inactives: top-dose activity change, negative = inhibition, actives largely listed as inhibitors; hit rate 0.63% among 310,000; AID 720579; calls by dose curve; tested in A549 cells; note: potency is the fitted concentration of half-maximal effect; nearly all actives have a fitted effect of over 35% in size
Vaccinia Venus – vaccinia inhibition (Venus reporter) | Vaccinia virus Venus reporter expression, fluorescence | Potency, µM (highest dose often 36.5 µM), inactives show at the top dose activity change, negative = inhibition, hits mostly inhibitors | hit rate 0.46% among 330,000 | AID 720580; calls by dose curve; tested in A549 cells; note: potency is the fitted concentration of half-maximal effect; nearly all actives have a fitted effect of over 30% in size
MARV entry inh – blocks Marburg virus binding to or entry into cells | AID 540276 | Potency, µM (doses to about 37.8 µM), for the others: top-dose activity change, negative = inhibition, usual class: inhibitors | Marburg virus pseudotyped entry inhibition, cell reporter | hit rate 1.8% among 300,000; calls by dose curve; tested in HEK293 cells; note: potency is the fitted concentration of half-maximal effect
FMDV antiviral – antivirals against foot and mouth disease virus. FMDV antiviral cell-based qHTS. Potency, µM (titrated, usually from 57.9 µM), for inactives: at the highest dose activity change, negative = inhibition, usual class: inhibitors. hit rate 1.2% among 410,000; calls by dose curve; tested in HEK293T cells; note: read-out not given here; potency is the fitted concentration of half-maximal effect; nearly all actives have a fitted effect of over 45% in size
HCMV inh – blocks human cytomegalovirus replication; HFF cells, HCMV-luciferase reporter, 72 h; hits give low values; activity change, negative = inhibition, % at 57.5 µM; hit rate 4.5% among 410,000; AID 1259415; in the data active = activity change below about -60%; inconclusive = no clear call, values can overlap the other calls; inactive = above about -39%
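After 16 h attachment at 37C, HFF cells received test compound and HCMV-luciferase (1 PFU/cell); reporter luminescence read 72 h later, data normalized against buffer-only and known inhibitor Salinomycin.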
Numbers without * were called inactive; [ ] = remark or other dose. Compounds with a hit are over-represented: about 6.5% of the library has one in this group of screens. % is set by controls: 0 for no effect and ±100 for the full control effect.

Results for CCOC(=O)CN(c1ccccn1)S(=O)(=O)c1ccccc1 ?
LASV entry inh: 18%; VACV mCherry inh: -18%; Vaccinia Venus: -10%; MARV entry inh: 24%; FMDV antiviral: 13%; HCMV inh: 54

What do the screens show for `Cc1c(Cl)cccc1NC(=O)CSc1ncccc1C(=O)Oc1ccccc1Cl`?
LASV entry inh: inconclusive; VACV mCherry inh: 1%; Vaccinia Venus: -12%; FMDV antiviral: -19%; HCMV inh: -14

How did O=C(c1ccc2c(c1)CCN2S(=O)(=O)c1ccccc1)N1CCN(c2ccc(F)cc2)CC1 do in these assays?
LASV entry inh: 0%[46.1 µM]; VACV mCherry inh: inactive; Vaccinia Venus: -12%; MARV entry inh: 7%[46.1 µM]; FMDV antiviral: -11%; HCMV inh: -30

What do the screens show for `Cc1oc(-c2ccccc2NC(=O)C2CCCO2)nc1CNC(=O)c1cc(Cl)ccc1F` (stereo not drawn)?
VACV mCherry inh: -10%; Vaccinia Venus: -3%; FMDV antiviral: -9%

How did CCN=C1S/C(=C\c2cc(OCC)c(O)cc2Br)C(=O)N1CC do in these assays?
LASV entry inh: inconclusive; VACV mCherry inh: inconclusive; Vaccinia Venus: inconclusive; MARV entry inh: inconclusive; FMDV antiviral: 32µM*; HCMV inh: -9

What do the screens show for `O=C(CCl)N1N=C(c2ccco2)CC1c1ccco1` (stereo not drawn)?
LASV entry inh: inconclusive; VACV mCherry inh: inconclusive; Vaccinia Venus: -27%; MARV entry inh: inconclusive; FMDV antiviral: -24%; HCMV inh: -72*

How did O=C(c1cc(N2C(=O)C3C4CCC(C4)C3C2=O)ccc1Cl)N1CCN(c2ccc(F)cc2)CC1 (stereo not drawn) do in these assays?
LASV entry inh: 5%; VACV mCherry inh: -4%; Vaccinia Venus: -22%; MARV entry inh: inconclusive; FMDV antiviral: 32µM*; HCMV inh: 21

What do the screens show for `COc1ccc(CC(=O)Nc2ccc3nc(Nc4cccc(Cl)c4)cc(C)c3c2)cc1OC`?
LASV entry inh: inconclusive; VACV mCherry inh: -25%; Vaccinia Venus: -29%; FMDV antiviral: inconclusive; HCMV inh: -69*

What do the screens show for `Cc1ccc(C(=O)/C=C/Nc2ccccn2)cc1`?
LASV entry inh: 0.63µM*; VACV mCherry inh: -6%; Vaccinia Venus: -13%; MARV entry inh: inconclusive; FMDV antiviral: 2.5µM*; HCMV inh: inconclusive

What do the screens show for `C[n+]1ccnc2ccccc21`?
VACV mCherry inh: 7.9µM*; Vaccinia Venus: 2.2µM*

Results for Cc1occc1C(=O)Nc1cccc(-c2nc(CNC(=O)c3cc(-c4ccccc4)n[nH]3)c(C)o2)c1 ?
VACV mCherry inh: -24%; Vaccinia Venus: -23%; FMDV antiviral: -1%

How did C#C[C@]1(O)CCC2C3CCC4=Cc5oncc5C[C@@]4(C)C3CC[C@@]21C (stereo partly drawn) do in these assays?
VACV mCherry inh: -19%; Vaccinia Venus: -14%; FMDV antiviral: inconclusive

What do the screens show for `O=C(Nc1ccn(Cc2ccccc2F)n1)c1ccc(COc2ccccc2Cl)cc1`?
LASV entry inh: inconclusive; VACV mCherry inh: inconclusive; Vaccinia Venus: inconclusive; MARV entry inh: inconclusive; FMDV antiviral: inconclusive; HCMV inh: -98*

How did Cc1n[nH]c2c([N+](=O)[O-])c(=O)[nH]c(=O)n12 do in these assays?
LASV entry inh: 17%; VACV mCherry inh: -8%; Vaccinia Venus: -6%; MARV entry inh: inconclusive; FMDV antiviral: 2%; HCMV inh: -71*

How did Cc1ccccc1C(=O)Nc1cccc(C(=O)OCc2cc(=O)n3c(C)csc3n2)c1 do in these assays?
LASV entry inh: 20%[46.1 µM]; VACV mCherry inh: -11%; Vaccinia Venus: -19%; FMDV antiviral: -7%; HCMV inh: 10

What do the screens show for `CCCOc1ccc(C2C3=C(Nc4nc(N)[nH]c(=O)c42)c2ccccc2C3=O)cc1` (stereo not drawn)?
FMDV antiviral: 19%; HCMV inh: -67*

What do the screens show for `CC(C)C[C@@H](CN1CCCC1CN1C(=S)NC[C@@H]1Cc1ccccc1)N1C[C@H](Cc2ccccc2)N(CC2CCCCC2)C1=S` (stereo partly drawn)?
VACV mCherry inh: -6%; Vaccinia Venus: -3%; FMDV antiviral: -16%; HCMV inh: -10

What do the screens show for `COc1ccc(C(=O)Oc2cc3c4c(c2)C(C)=CC(C)(C)N4C(=O)C3=O)cc1OC`?
LASV entry inh: 12%; VACV mCherry inh: -12%; Vaccinia Venus: -6%; MARV entry inh: inconclusive; FMDV antiviral: inconclusive; HCMV inh: -14

How did FC(F)(F)c1cnc(NNC(=S)Nc2ccc(Cl)cc2)c(Cl)c1 do in these assays?
LASV entry inh: inconclusive; VACV mCherry inh: inconclusive; Vaccinia Venus: inconclusive; MARV entry inh: inconclusive; FMDV antiviral: -26%; HCMV inh: -99*

What do the screens show for `COc1ccc(C(=O)C[n+]2cc(-c3ccc(OC)cc3)n3c2CCCC3)cc1`?
LASV entry inh: -16%[46.1 µM]; VACV mCherry inh: -17%; Vaccinia Venus: inconclusive; MARV entry inh: inconclusive; FMDV antiviral: inconclusive; HCMV inh: -67*

How did c1ccc(CN2CCN(c3nc4ccccc4c4ccccc34)CC2)cc1 do in these assays?
LASV entry inh: -19%; Vaccinia Venus: -9%; MARV entry inh: -21%; FMDV antiviral: -1%; HCMV inh: inconclusive

How did C=Cc1ccc(Cn2c(=O)n(-c3ccc(C)cc3)c(=O)c3c2c2cc(OC)ccc2n3C)cc1 do in these assays?
LASV entry inh: inconclusive; VACV mCherry inh: -22%; Vaccinia Venus: -18%; FMDV antiviral: -7%; HCMV inh: -14

Results for COc1ccc2ncc(S(=O)(=O)c3ccccc3)c(N3CCC4(CC3)OCCO4)c2c1 ?
LASV entry inh: -26%; VACV mCherry inh: inconclusive; Vaccinia Venus: -19%; MARV entry inh: inconclusive; FMDV antiviral: inconclusive; HCMV inh: -35

Results for Cc1ccc(Nc2ncnc3c2cnn3C)cc1 ?
VACV mCherry inh: -10%; Vaccinia Venus: -16%; FMDV antiviral: 36%; HCMV inh: 9

What do the screens show for `OC[C@H](S)CS`?
VACV mCherry inh: inactive; Vaccinia Venus: -6%

Results for O=C(COc1ccc(Cl)cc1)NCC(c1ccco1)S(=O)(=O)c1ccc(Cl)cc1 (stereo not drawn) ?
LASV entry inh: -26%[46.1 µM]; VACV mCherry inh: -9%; Vaccinia Venus: -11%; FMDV antiviral: -18%; HCMV inh: 10

What do the screens show for `Cn1c2ccccc2c2cc(/C=N/NC(=O)c3cc(O)ccc3O)ccc21`?
LASV entry inh: inconclusive; VACV mCherry inh: -1%; Vaccinia Venus: inconclusive; MARV entry inh: -8%; FMDV antiviral: 20µM*; HCMV inh: 16

Results for O=C(c1cccc(S(=O)(=O)NCc2ccccc2)c1)N1CCCCC1 ?
LASV entry inh: 1%; VACV mCherry inh: -15%; Vaccinia Venus: -10%; MARV entry inh: 1%; FMDV antiviral: 21%; HCMV inh: -8
